Read-out in assay [1]: Vascular endothelial growth factor receptor 2 (Homo sapiens) (UniProt P35968)
The assay can be described thus: BSK_4H_VEGFRII: BioMAP Diversity Plus: 4H Assay for Vascular endothelial growth factor receptor 2 (VEGFR2) Biomarker Activity (AID 2283031). As to conditions: primary human endothelial cells (HUVEC); actives raise or lower the signal. In outline: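 HUVEC (human primary), 4H system; 24 h post-dose; VEGFRII by ELISA; bidirectional curve fit vs DMSO baseline; gain or loss of signal scored.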

Read-out in assay [2]: Human Leukocyte Antigen - DR isotype (HLADR), HLA-DRA (gene 3122)
In words: BSK_BE3C_HLADR: BioMAP Diversity Plus: BE3C Assay for Human Leukocyte Antigen - DR isotype (HLADR) Biomarker Activity (AID 2283032). As to conditions: primary human bronchial epithelial cells; actives raise or lower the signal. In outline:
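Primary human bronchial epithelial cells (BE3C); 24 h chemical exposure; HLA-DR by ELISA; bidirectional curve fit vs DMSO baseline.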

Read-out in assay [3]: Vascular cell adhesion molecule 1 (VCAM1), VCAM1 (gene 7412)
The assay can be described thus: BSK_4H_VCAM1: BioMAP Diversity Plus: 4H Assay for Vascular cell adhesion molecule 1 (VCAM1) Biomarker Activity (AID 2283033).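 Note: cell-surface VCAM-1 protein measured by ELISA.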 As to conditions: primary human endothelial cells (HUVEC); actives raise or lower the signal. In outline:
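HUVEC, 24 h post-dose; VCAM-1 by ELISA. Bidirectional curve fit vs DMSO baseline. Parallel SRB total-protein stain (0.1% SRB after 10% TCA fixation, 560 nm) for cytotoxicity.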

Read-out in assay [4]: Interferon-gamma inducible Protein 10 (IP10), CXCL10 (gene 3627)
The assay can be described thus: BSK_BE3C_IP10: BioMAP Diversity Plus: BE3C Assay for Interferon-gamma inducible Protein 10 (IP10) Biomarker Activity (AID 2283034). As to conditions: primary human bronchial epithelial cells; actives raise or lower the signal. In outline: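 ELISA readout of IP-10 in BE3C system: primary human bronchial epithelial cells, 24 h post-dosing; bidirectional curve fit vs DMSO baseline.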

Read-out in assay [5]: Monokine induced gamma interferon (MIG), CXCL9 (gene 4283)
The assay can be described thus: BSK_BE3C_MIG: BioMAP Diversity Plus: BE3C Assay for Monokine induced gamma interferon (MIG) Biomarker Activity (AID 2283035).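 Note: MIG protein measured by ELISA in BE3C cultures after 24 h of dosing.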 The settings on record: primary human bronchial epithelial cells; actives raise or lower the signal. In outline: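 ELISA quantified MIG after 24 h exposure of primary bronchial epithelial cultures, analysed in both directions relative to DMSO. Cytotoxicity tracked in parallel cultures by sulforhodamine B staining.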

Read-out in assay [6]: Plasminogen activator inhibitor-1 (PAI1), SERPINE1 (gene 5054)
The assay can be described thus: BSK_BE3C_PAI1: BioMAP Diversity Plus: BE3C Assay for Plasminogen activator inhibitor-1 (PAI1) Biomarker Activity (AID 2283037). The settings on record: primary human bronchial epithelial cells; actives raise or lower the signal. In outline: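 ELISA read-out of PAI-1 from human bronchial epithelial primary cells, 24 h post-dosing; bidirectional curve fit vs DMSO baseline, gain or loss of signal scored.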

Read-out in assay [7]: urokinase plasminogen activator (uPA), PLAU (gene 5328)
The assay can be described thus: BSK_BE3C_uPA: BioMAP Diversity Plus: BE3C Assay for urokinase plasminogen activator (uPA) Biomarker Activity (AID 2283038).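 Note: uPA protein level quantified by ELISA in cell cultures; uPA read one day after compound addition.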 As to conditions: primary human bronchial epithelial cells; actives raise or lower the signal. In outline:
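ELISA read-out of uPA in human lung primary bronchial epithelial cultures, 24 h post-dosing. Gain or loss of signal fitted bidirectionally relative to DMSO baseline; cytotoxicity checked in parallel cultures via SRB total protein stain.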

Read-out in assay [8]: Urokinase-type plasminogen activator receptor (uPAR), PLAUR (gene 5329)
In words: BSK_BE3C_uPAR: BioMAP Diversity Plus: BE3C Assay for Urokinase-type plasminogen activator receptor (uPAR) Biomarker Activity (AID 2283039).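 Note: uPAR protein level measured by ELISA on the cells; cells exposed to compound for one day before measurement.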 As to conditions: primary human bronchial epithelial cells; actives raise or lower the signal. In outline:
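ELISA readout of uPAR on human lung primary bronchial epithelial cells, 24 h post-dosing. Bidirectional curve fit relative to DMSO vehicle baseline; gain or loss of signal both scored.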

Read-out in assay [9]: Interleukin-6 (IL6), IL6 (gene 3569)
In words: BSK_CASM3C_IL6: BioMAP Diversity Plus: CASM3C Assay for Interleukin-6 (IL6) Biomarker Activity for (AID 2283040). The settings on record: primary human coronary artery smooth muscle cells; actives raise or lower the signal.

Read-out in assay [10]: Tissue plasminogen activator (tPA), PLAT (gene 5327)
In words: BSK_BE3C_tPA: BioMAP Diversity Plus: BE3C Assay for Tissue plasminogen activator (tPA) Biomarker Activity (AID 2283041).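 Note: tPA level quantified by ELISA one day after compound addition.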 The settings on record: primary human bronchial epithelial cells; actives raise or lower the signal. In outline: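 ELISA read-out of tPA on human primary bronchial epithelial cells, 24 h post-dosing; bidirectional fit vs DMSO negative control/baseline.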

Read-out in assay [11]: Interleukin-8 (IL8), CXCL8 (gene 3576)
In words: BSK_CASM3C_IL8: BioMAP Diversity Plus: CASM3C Assay for Interleukin-8 (IL8) Biomarker Activity (AID 2283042).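 Note: IL-8 protein level quantified by ELISA.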 As to conditions: primary human coronary artery smooth muscle cells; actives raise or lower the signal.

Read-out in assay [12]: Human Leukocyte Antigen - DR isotype (HLADR), HLA-DRA (gene 3122)
In words: BSK_CASM3C_HLADR: BioMAP Diversity Plus: CASM3C Assay for Human Leukocyte Antigen - DR isotype (HLADR) Biomarker Activity (AID 2283043).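 Note: cell-surface HLA-DR protein level quantified by ELISA.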 The settings on record: primary human coronary artery smooth muscle cells; actives raise or lower the signal.

Read-out in assay [13]: Macrophage colony-stimulating factor (MCSF), CSF1 (gene 1435)
In words: BSK_CASM3C_MCSF: BioMAP Diversity Plus: CASM3C Assay for Macrophage colony-stimulating factor (MCSF) Biomarker Activity (AID 2283044).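 Note: M-CSF protein amount quantified by ELISA after 24 h exposure.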 The settings on record: primary human coronary artery smooth muscle cells; actives raise or lower the signal.

Read-out in assay [14]: Low-density lipoprotein receptor (LDLR), LDLR (gene 3949)
The assay can be described thus: BSK_CASM3C_LDLR: BioMAP Diversity Plus: CASM3C Assay for Low-density lipoprotein receptor (LDLR) Biomarker Activity (AID 2283045).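 Note: LDLR protein level on the cell surface quantified by ELISA.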 As to conditions: primary human coronary artery smooth muscle cells; actives raise or lower the signal.

Read-out in assay [15]: Monocyte Chemoattractant Protein-1 (MCP1), CCL2 (gene 6347)
In words: BSK_CASM3C_MCP1: BioMAP Diversity Plus: CASM3C Assay for Monocyte Chemoattractant Protein-1 (MCP1) Biomarker Activity (AID 2283046).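 Note: MCP-1 level quantified by ELISA 24 h after dosing.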 As to conditions: primary human coronary artery smooth muscle cells; actives raise or lower the signal.

Assay [16] can be described thus: BSK_CASM3C_Proliferation: Cell Proliferation Assessment in the BioMAP Diversity Plus: CASM3C Assay (AID 2283047).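 Note: sulforhodamine B total protein stain as relative cell number at 560 nm; sub-confluent cells exposed 48 h before staining; fitted both ways against DMSO so gain or loss of cell number.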 As to conditions: primary human coronary artery smooth muscle cells.
Read-out in assay [17]: Monokine induced gamma interferon (MIG), CXCL9 (gene 4283)
In words: BSK_CASM3C_MIG: BioMAP Diversity Plus: CASM3C Assay for Monokine induced gamma interferon (MIG) Biomarker Activity (AID 2283048).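 Note: MIG protein level measured by ELISA.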 As to conditions: primary human coronary artery smooth muscle cells; actives raise or lower the signal.

Read-out in assay [18]: serum amyloid A (SAA), SAA1 (gene 6288)
In words: BSK_CASM3C_SAA: BioMAP Diversity Plus: CASM3C Assay for serum amyloid A (SAA) Biomarker Activity (AID 2283049).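 Note: SAA protein level quantified by ELISA.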 The settings on record: primary human coronary artery smooth muscle cells; actives raise or lower the signal.

A short description of assay [19]: BSK_CASM3C_SRB: Viability Assessment in the BioMAP Diversity Plus: CASM3C Assay (AID 2283050).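 Note: total protein by SRB staining as cytotoxicity measure in parallel cultures; cells exposed to compound for 24 h.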 The settings on record: primary human coronary artery smooth muscle cells.

The values that follow come from PubChem BioAssay (EPA / NIEHS).

The source made the active and inactive calls. Rule for the calls: active = hit-call score of the fitted dose curve at least 0.9, where 1 is the maximum; inactive = score below 0.9.

Usually AC50 stands for the concentration at which the activity in the assay is half-maximal.

For the compound `Cc1cccc(C)c1O`, the outcome in assay [1], in [2], in assay [3], in assay [4], in [5] and in assay [6] was inactive. The outcome in [7], in assay [8], in [9], in [10], in assay [11] and in [12] was inactive. The outcome in assay [13], in assay [14], in [15], in assay [16], in [17] and in assay [18] was inactive. In assay [19], the result was inactive.
As to `CC1(C)CC(N=C=O)CC(C)(CN=C=O)C1` (stereo unspecified), the outcome in assay [1], in assay [2], in assay [3], in assay [4], in assay [5] and in [6] was inactive. The outcome in [7], in assay [8], in assay [9], in [10], in assay [11] and in [12] was inactive. The result in assay [13], in [15], in assay [16], in assay [17], in assay [18] and in assay [19] was inactive. In assay [14], the AC50 was 6.43 µM (active).
For the compound `CNC(=O)[C@H]1O[C@@H](n2cnc3c(NCc4cc(Cl)ccc4OCc4cc(C)no4)ncnc32)[C@H](O)[C@@H]1N`, the result in [1], in [2], in [3], in assay [4], in assay [5] and in assay [6] was inactive. Further, the result in assay [7], in assay [8], in [9], in assay [10], in assay [11] and in assay [12] was inactive. Moreover, the result in [13], in [14], in assay [15], in assay [16], in assay [17] and in [18] was inactive. In addition, in assay [19], the outcome was inactive.
Turning to `Cc1ccccc1Cl`, the outcome in assay [1], in assay [2], in assay [3], in assay [4], in [5] and in assay [6] was inactive. Further, the outcome in assay [7], in assay [8], in assay [9], in [10], in [11] and in assay [12] was inactive. The outcome in assay [13], in assay [14], in assay [15], in assay [16], in assay [17] and in [18] was inactive. The result in [19] was inactive.
On to `CCCc1cc(=O)[nH]c(=S)[nH]1`, for which the result in assay [1], in [2], in [3], in assay [4], in [5] and in [6] was inactive. In addition, the outcome in [7], in assay [8], in [9], in [10], in [11] and in assay [12] was inactive. In addition, the result in [13], in assay [14], in assay [15], in assay [16], in [17] and in assay [18] was inactive. For the same compound, in [19], the result was inactive.
As to `CC(=O)Oc1ccccc1C(=O)O`, the result in [1], in [2], in assay [3], in assay [4], in assay [5] and in assay [6] was inactive. Further, the result in [7], in assay [8], in [9], in assay [10], in assay [11] and in [12] was inactive. Further, the result in [13], in [14], in assay [15], in assay [16], in assay [17] and in assay [18] was inactive. In addition, the result in assay [19] was inactive.
As for `Cc1cccc([N+](=O)[O-])c1C`, the outcome in assay [1], in assay [2], in assay [3], in assay [4], in assay [5] and in [6] was inactive. In addition, the outcome in assay [7], in assay [8], in assay [9], in [10], in assay [11] and in assay [12] was inactive. Moreover, the result in [13], in [14], in assay [15], in [16], in assay [17] and in [18] was inactive. Besides, the result in assay [19] was inactive.
`Cc1ccc(C)c(C)c1`: the outcome in [1], in assay [2], in assay [3], in [4], in assay [5] and in [6] was inactive. The outcome in assay [7], in [8], in assay [9], in assay [10], in [11] and in assay [12] was inactive. Further, the outcome in assay [13], in assay [14], in assay [15], in assay [16], in [17] and in [18] was inactive. In assay [19], the result was inactive.
For `Cc1ccc(C)c(O)c1C`, the outcome in assay [1], in assay [2], in assay [3], in assay [4], in assay [5] and in [6] was inactive. Besides, the outcome in [7], in [8], in assay [9], in [10], in [11] and in assay [12] was inactive. Moreover, the result in assay [13], in assay [14], in assay [15], in assay [16], in [17] and in [18] was inactive. Also, the result in [19] was inactive.
